From PubChem BioAssay (NCATS)
Where “and” joins values, the source holds several entries; their conditions need not be identical. Identical values can stand only once. Records with an inconclusive call do not appear. Unmarked numbers belong to inactive results. Calls of active or inactive are those of the source. Calls follow the shape of the dose curve; as a rule, active = well fitted cell-killing curve with a large enough effect; inconclusive = small, poorly fitted or top-dose-only effect, or effect the other way; inactive = flat fitted curve, though single readings scatter.

assay: MultiTox-Fluor Cytotoxicity Assay - LYMP1-001 - Dead Cells (AID 946); details: LYMP1-001 lymphoblastoid cells, dead-cell protease fluorescence; series mostly up to 92.2 µM; cytotoxicity (dead cells): at the top concentration;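 as to cytotoxicity (dead cells): 0% = DMSO and 100% = tetraoctylammonium bromide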
Source text: NIH Chemical Genomics Center [NCGC]
NIH Molecular Libraries Screening Centers Network [MLSCN]
National Institutes of Environmental Health Sciences [NIEHS]
National Toxicology Program [NTP]
We have developed a 1536-well cell-based assay for quantitative high throughput screening (qHTS) against a number of cell lines to determine in vitro cytotoxicity of small molecules. This particular assay uses a human lymphoblastoid cell line (LYMP1-001) purchased from Coriell Institute for Medical Research.
NCGC Assay Protocol Summary:
The MultiTox-Fluor Cytotoxicity Assay (Promega) is a homogeneous method to simultaneously measure the relative number of live and dead cells in culture by detecting changes in cell membrane integrity. There are two fluorogenic peptide substrates in the assay reagent. Viable cells are determined when the cell-permeant substrate (GF-AFC) enters the cell and is cleaved by protease from live cells resulting in liberated fluorophore. This live-cell protease activity restricted to viable cells is proportional to cell number. The dead cells are determined by using fluorogenic cell-impermeant peptide substrate (bis-AAF-R110) which cleaved by dead cell proteases leaking from damaged cell membrane.
Using the MultiTox-Fluor Cytotoxicity Assay, the relative number of dead cells was measured in the lymphoblastoid cell line with complete culture medium following compound treatment for 16 hours. The assay was performed in opaque black Kalypsys 1536-well plates. In the screen, tetraoctylammonium bromide was used as positive control. Library compounds were measured for their ability to cause acute toxicity in the cell line, as reflected by an increase in dead cell protease activity, in a concentration-dependent manner. Data were normalized to the controls for basal activity (DMSO only) and 100% stimulation (15 uM tetraoctylammonium bromide). AC50 values were determined from concentration-response data modeled with the standard Hill equation.
qHTS protocol for MultiTox-Fluor Cytotoxicity assay
[Step] [Parameter] [Value] [Description]
1. Reagent; 5 uL; 2500 lymphoblastoid cells/well
2. Time; 5 hr; 37 C incubation
4. Controls; 23 nL; Tetraoctylammonium bromide 6.4pM to 92 uM
5. Time; 16 hr; 37 C incubation
6. Reagent; 5 uL; MuliTox-Fluor Assay reagent
7. Time; 60 min; Room Temperature
8. Detection; dead-cell fluorescence (Ex/Em=485/520); EnVision plate reader
Keywords: cytotoxicity, lymphoblastoid cell line, fluorescence, NTPHTS, NTPHTS_NCGC, NIEHS, EPA, DSSTox, MLSMR, MLSCN, NIH Roadmap, qHTS, NCGC
Potency is read from the fitted curve at half-maximal effect.

Q: Which Potency does the source give for `COc1ccc2[nH]cc(CCNC(C)=O)c2c1` here?
A: Its Potency is “inactive”.

Q: With `Cc1cn([C@H]2C=C[C@@H](CO)O2)c(=O)[nH]c1=O` as the compound, how does the Potency read?
A: The Potency was “inactive”.

Q: Which “cytotoxicity (dead cells)” value does the source give for `Clc1ccc(C(c2ccccc2Cl)C(Cl)Cl)cc1` (stereo unspecified) here?
A: Its value is 17%.

Q: For `CCC1(c2ccccc2)C(=O)NCNC1=O`, which “cytotoxicity (dead cells)” value is on record?
A: The value was 12%.

Q: For `Cc1ccc(-c2cc(C(F)(F)F)nn2-c2ccc(S(N)(=O)=O)cc2)cc1`, which “cytotoxicity (dead cells)” value is on record?
A: Its value is 13.8%.

Q: For `Cn1c(=O)c2[nH]cnc2n(C)c1=O`, which “cytotoxicity (dead cells)” value is on record?
A: The value was -22.9%.

Q: For `COc1ccc2c(c1)c(CC(=O)O)c(C)n2C(=O)c1ccc(Cl)cc1`, which “cytotoxicity (dead cells)” value is on record?
A: The value was -2.08%.

Q: For `NCCS(=O)(=O)O`, which “cytotoxicity (dead cells)” value is on record?
A: Its value is -6.64%.

Q: For `CC(C)NCC(O)c1ccc(O)c(O)c1` (stereo unspecified), which “cytotoxicity (dead cells)” value is on record?
A: Its value is -1.07%.

Q: Which Potency does the source give for `COc1cc2c(c(OC)c1OC)-c1ccc(OC)c(=O)cc1[C@@H](NC(C)=O)CC2` here?
A: Its Potency is 63.1 nM (active) and 100 nM (active).

Q: With `Nc1c2c(nc3ccccc13)CCCC2` as the compound, how does the “cytotoxicity (dead cells)” value read?
A: Its value is -1.5%.

Q: With `O=c1c(-c2ccc(O)cc2)coc2cc(O)cc(O)c12` as the compound, how does the “cytotoxicity (dead cells)” value read?
A: The value was -1.11%.

Q: For `Cc1cn([C@H]2C[C@H](N=[N+]=[N-])[C@@H](CO)O2)c(=O)[nH]c1=O`, which “cytotoxicity (dead cells)” value is on record?
A: The value was -6.92%.

Q: Which “cytotoxicity (dead cells)” value does the source give for `Cn1c(=O)c2c(ncn2C)n(C)c1=O` here?
A: Its value is 1.14%.

Q: For `N[C@@H](Cc1c[nH]c2ccc(O)cc12)C(=O)O`, which “cytotoxicity (dead cells)” value is on record?
A: Its value is 21.1%.

Q: For `CC(C)C(=O)Nc1ccc([N+](=O)[O-])c(C(F)(F)F)c1`, which “cytotoxicity (dead cells)” value is on record?
A: The value was 15.2%.

Q: With `Nc1ccn([C@H]2CC[C@@H](CO)O2)c(=O)n1` as the compound, how does the “cytotoxicity (dead cells)” value read?
A: The value was 4.8%.

Q: With `CC(COc1ccccc1)N(CCCl)Cc1ccccc1` (stereo unspecified) as the compound, how does the “cytotoxicity (dead cells)” value read?
A: The value was -3.4%.

Q: Which “cytotoxicity (dead cells)” value does the source give for `O=c1[nH]cc(F)c(=O)[nH]1` here?
A: The value was 10.4%.

Q: For `NS(=O)(=O)c1cc2c(cc1Cl)NCNS2(=O)=O`, which “cytotoxicity (dead cells)” value is on record?
A: The value was -6.19%.

Q: For `COc1ccc(CCN(C)CCCC(C#N)(c2ccc(OC)c(OC)c2)C(C)C)cc1OC` (stereo unspecified), which “cytotoxicity (dead cells)” value is on record?
A: Its value is 12.6%.
